# Reference: PubChem BioAssay (Tox21)
# “And” between values parts separate entries of the source, which are not always exact repeats. Equal values may be shown once. Inconclusive results are not listed. Where a call stands in place of a potency, no number is given. Some structures have more than one record in an assay (separate samples or runs), and their calls can disagree. The source made the active and inactive calls. Unless noted, calls follow the shape of the dose curve; as a rule, active = well fitted curve in the direction sought with a large enough effect in the repeat runs; inconclusive = weak or mixed curves; inactive = no such curve, though single readings can be large; an effect the other way counts as inactive or inconclusive.
# How the values were obtained:
# [1] = qHTS assay to identify small molecule agonists of the estrogen receptor alpha (ER-alpha) signaling pathway in the presence of an antagonist - cell viability counter screen (AID 1259386);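 also: cells exposed to compounds for 22 h at 37 °C before the viability read; nearly all actives have a fitted effect of over 30% in size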; also: potency is read from the fitted curve at half-maximal effect
# Procedure, shortened: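 Cytotoxicity was measured in parallel with the ERE-luciferase agonist screen, in the same wells. The cells were VM7Luc4E2, which endogenously express ER-alpha, and treatment was with compounds plus 10.0nM ICI-182,780 for 22hr.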
# [2] = qHTS assay to identify small molecule antagonists of the TGF-beta/Smad signaling pathway - cell viability counter screen (AID 1346824); also: nearly all actives have a fitted effect of over 50% in size; also: potency is read from the fitted curve at half-maximal effect
# Procedure, shortened: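 Cytotoxicity counter-screen run in the same wells as the beta-lactamase Smad reporter read: CellTiter-Glo luminescence after 30 min at room temperature. HEK 293T SBE-bla cells had 5 hr compound exposure at 37 C with TGF-beta1 (0.25 ng/mL stock).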
# [3] = Human pregnane X receptor (PXR) small molecule agonists, qHTS cell viability counter screen (AID 1346977); also: nearly all actives have a fitted effect of over 50% in size; also: potency is read from the fitted curve at half-maximal effect
# Procedure, shortened: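 PXR-Luc HepG2, 2,000 cells/well, 5% charcoal-stripped FBS; 5hr settle; cpd 24hr, 37C/5% CO2; CellTiter-Fluor at 23hr, read 1hr later (fluorescence).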
# [4] = Caspase-3/7 induction in CHO-K1 cells by small molecules, qHTS cell viability counter screen (AID 1346979); also: nearly all actives have a fitted effect of over 35% in size; also: potency is read from the fitted curve at half-maximal effect
# Procedure, shortened: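 Cells (CHO-K1, wild type) are plated at 1,500 per well and incubated 5hr. Test compounds in DMSO are then pinned in, followed by 16hr at 37C and 5% CO2. Viability is read by CellTiter-Fluor fluorescence after 1hr.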
# [5] = Caspase-3/7 induction in HepG2 cells by small molecules, qHTS cell viability counter screen (AID 1346981); also: nearly all actives have a fitted effect of over 30% in size; also: potency is read from the fitted curve at half-maximal effect
# Procedure, shortened: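 Cell viability is measured as a cytotoxicity counter screen alongside the Caspase-Glo 3/7 readout in identical wells. Wild-type HepG2 cells are treated with test compounds for 16 hr at 37 C before CellTiter-Fluor addition and a 1-hr incubation.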
# [6] = qHTS assay to identify small molecule agonists of the progesterone receptor (PR) signaling pathway - cell viability counter screen (AID 1346799; calls by dose curve; also: nearly all actives have a fitted effect of over 45% in size; also: potency is read from the fitted curve at half-maximal effect)
# Procedure, shortened: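 Luminescence from CellTiter-Glo, added after the beta-lactamase FRET read in the same wells, gave cytotoxicity in PR-UAS-bla HEK293T cells treated with compounds for 16 hr at 37C.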
# [7] = qHTS assay to identify small molecule agonists of the TGF-beta/Smad signaling pathway - cell viability counter screen (AID 1346829); also: nearly all actives have a fitted effect of over 45% in size; also: potency is read from the fitted curve at half-maximal effect
# Procedure, shortened: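 Compound-treated SBE-bla HEK 293T cells (5 hr, 37 C) were assessed for viability with CellTiter-Glo in parallel with the reporter read.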
# [8] = qHTS assay to identify small molecule agonists of the TGF-beta/Smad signaling pathway (AID 1346859; active = well fitted activation curve with a large enough effect in the signal ratio in the repeat runs, not every such curve was filed as active; the % refers to the signal ratio; also: series mostly up to about 77 µM)
# Procedure, shortened: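 SBE-bla HEK 293T, 4,000 cells/well, plated o/n; cpd in DMSO, 5 hr, 37 C/5% CO2; B/G FRET substrate 2 hr RT; ex 405, em 460/530 nm.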
# [9] = molecular target: Thyrotropin-releasing hormone receptor (Homo sapiens) (UniProt P34981); experiment: qHTS assay to identify small molecule antagonists of the thyrotropin-releasing hormone receptor (TRHR) signaling pathway (AID 1346877; active = well fitted inhibition curve with a large enough effect in the repeat runs, not every such curve was filed as active; also: series mostly up to about 51 µM)
# Thyrotropin-releasing hormone receptor (Homo sapiens), sequence (P34981 whole entry, looked up): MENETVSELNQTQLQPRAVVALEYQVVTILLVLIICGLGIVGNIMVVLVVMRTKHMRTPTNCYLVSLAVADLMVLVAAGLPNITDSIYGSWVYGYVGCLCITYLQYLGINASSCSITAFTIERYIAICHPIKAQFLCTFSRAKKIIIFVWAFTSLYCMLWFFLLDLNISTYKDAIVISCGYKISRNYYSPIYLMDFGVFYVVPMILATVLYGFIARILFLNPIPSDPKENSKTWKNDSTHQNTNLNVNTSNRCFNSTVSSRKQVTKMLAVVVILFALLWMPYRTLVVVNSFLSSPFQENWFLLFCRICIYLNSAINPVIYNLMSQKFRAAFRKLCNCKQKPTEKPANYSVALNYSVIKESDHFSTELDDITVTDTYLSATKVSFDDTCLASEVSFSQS
# Procedure, shortened: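 Antagonism is measured as suppression of the calcium response to 1 nM TRH in TRHR-HEK293 cells that have been dye-loaded for 2 h at 37 °C after overnight plating. Each compound is tested at 15 concentrations in triplicate.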
# [10] = molecular target: Thyrotropin-releasing hormone receptor (Homo sapiens) (UniProt P34981); experiment: qHTS assay to identify small molecule agonists of the thyrotropin-releasing hormone receptor (TRHR) signaling pathway (AID 1346891; calls by dose curve; also: potency is read from the fitted curve at half-maximal effect; as to activation: series mostly up to about 58 µM)
# Procedure, shortened: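 Intracellular calcium rise, read as fluorescence every second for 3 min, served as the agonist signal in dye-loaded HEK293 cells expressing TRHR; each compound ran at 15 concentrations in triplicate.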
# [11] = Caspase-3/7 induction in HepG2 cells by small molecules, qHTS assay (AID 1346978); also: nearly all actives have a fitted effect of over 15% in size; also: potency is read from the fitted curve at half-maximal effect
# Procedure, shortened: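 Caspase-3/7 induction was measured by Caspase-Glo 3/7 luminescence (30 min, room temperature) after a 17 hr compound exposure of wild-type HepG2 cells seeded at 2,000 per well and pre-incubated 5 hr.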
# [12] = Caspase-3/7 induction in CHO-K1 cells by small molecules, qHTS assay (AID 1346980); also: nearly all actives have a fitted effect of over 15% in size
# Procedure, shortened: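 Luminescent Caspase-Glo 3/7 read (30min, room temperature) quantified apoptosis induction. Cells were wild-type CHO-K1, treated with compound for 17hr at 37 C and 5% CO2.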
# [13] = molecular target: Nuclear receptor subfamily 1 group I member 2 (Homo sapiens) (UniProt O75469); experiment: Human pregnane X receptor (PXR) small molecule agonists, qHTS assay (AID 1346982); also: nearly all actives have a fitted effect of over 35% in size; also: potency is read from the fitted curve at half-maximal effect
# Nuclear receptor subfamily 1 group I member 2 (Homo sapiens), sequence (O75469 whole entry, looked up): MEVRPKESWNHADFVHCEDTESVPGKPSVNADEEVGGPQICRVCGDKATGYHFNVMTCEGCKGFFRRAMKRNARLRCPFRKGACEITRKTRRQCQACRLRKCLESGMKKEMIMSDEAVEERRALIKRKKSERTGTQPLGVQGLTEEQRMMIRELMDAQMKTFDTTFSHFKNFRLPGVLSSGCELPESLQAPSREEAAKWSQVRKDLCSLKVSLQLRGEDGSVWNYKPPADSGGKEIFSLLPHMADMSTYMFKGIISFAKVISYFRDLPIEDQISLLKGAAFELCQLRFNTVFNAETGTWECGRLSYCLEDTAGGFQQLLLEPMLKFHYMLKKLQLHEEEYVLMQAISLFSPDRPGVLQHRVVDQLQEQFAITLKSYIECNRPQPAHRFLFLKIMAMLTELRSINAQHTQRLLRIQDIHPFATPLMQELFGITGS
# Procedure, shortened: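 Cells: HepG2 stably carrying PXR-Luc. Medium held 5% charcoal-stripped FBS. Compounds in DMSO added after 5 hr plating, incubated 24 hr, then luminescence quantified with ONE-Glo.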
# [14] = molecular target: Progesterone receptor (Homo sapiens) (UniProt P06401); experiment: qHTS assay to identify small molecule antagonists of the progesterone receptor (PR) signaling pathway (AID 1346795; active = well fitted inhibition curve with a large enough effect in the signal ratio in the repeat runs, not every such curve was filed as active; the % refers to the signal ratio; also: potency is read from the fitted curve at half-maximal effect)
# Progesterone receptor (Homo sapiens), sequence (P06401 whole entry, looked up): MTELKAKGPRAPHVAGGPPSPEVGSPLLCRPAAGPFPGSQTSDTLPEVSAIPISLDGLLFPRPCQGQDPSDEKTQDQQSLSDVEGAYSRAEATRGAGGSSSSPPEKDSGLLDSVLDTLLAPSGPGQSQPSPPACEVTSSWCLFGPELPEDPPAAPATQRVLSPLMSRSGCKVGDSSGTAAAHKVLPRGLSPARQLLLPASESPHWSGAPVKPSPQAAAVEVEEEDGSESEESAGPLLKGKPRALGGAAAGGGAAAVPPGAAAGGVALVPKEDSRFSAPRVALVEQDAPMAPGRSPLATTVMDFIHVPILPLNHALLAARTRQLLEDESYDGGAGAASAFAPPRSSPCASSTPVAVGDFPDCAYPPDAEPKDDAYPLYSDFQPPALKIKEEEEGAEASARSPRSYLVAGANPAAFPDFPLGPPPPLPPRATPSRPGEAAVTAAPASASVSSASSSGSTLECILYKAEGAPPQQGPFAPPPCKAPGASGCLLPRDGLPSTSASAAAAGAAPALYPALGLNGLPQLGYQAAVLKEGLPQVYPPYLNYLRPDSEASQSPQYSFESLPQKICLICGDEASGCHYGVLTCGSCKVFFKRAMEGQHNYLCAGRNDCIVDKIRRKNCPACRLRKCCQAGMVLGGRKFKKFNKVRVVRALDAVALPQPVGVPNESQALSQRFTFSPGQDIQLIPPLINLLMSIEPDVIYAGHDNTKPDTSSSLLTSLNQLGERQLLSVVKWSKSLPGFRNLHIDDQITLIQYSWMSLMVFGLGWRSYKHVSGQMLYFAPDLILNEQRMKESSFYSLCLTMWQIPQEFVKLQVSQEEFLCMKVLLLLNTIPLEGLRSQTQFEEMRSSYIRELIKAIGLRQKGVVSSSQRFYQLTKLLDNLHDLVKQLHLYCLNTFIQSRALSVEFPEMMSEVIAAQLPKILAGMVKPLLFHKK
# Procedure, shortened: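 Read-out is fluorescence from the LiveBLAzer B/G FRET substrate, cleaved by a UAS-controlled beta-lactamase in PR-UAS-bla HEK293T cells after 16 hr exposure to compound plus 1 nM promegestone (final), followed by 2 hr at room temperature.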
# [15] = molecular target: Nuclear receptor subfamily 1 group I member 2 (Homo sapiens) (UniProt O75469); experiment: Human pregnane X receptor (PXR) activation by small molecules, qHTS assay (AID 1346985); also: nearly all actives have a fitted effect of over 40% in size; also: potency is read from the fitted curve at half-maximal effect
# Procedure, shortened: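 DPX-2 cells (HepG2 co-transfected with a PXR response element and a CYP3A4-promoter luciferase construct) were seeded at 2,000 per well, rested 5 hr at 37C, then exposed to DMSO-dissolved compounds for 24 hr. Activation was read as luciferase luminescence.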
# [16] = molecular target: Cytochrome P450 2D6 (Homo sapiens) (UniProt P10635); experiment: Cytochrome P450 Family 2 Subfamily D Member 6 (CYP2D6) small molecule antagonists: luciferase reporter qHTS assay (AID 1671196); also: nearly all actives have a fitted effect of over 50% in size; also: potency is read from the fitted curve at half-maximal effect
# Cytochrome P450 2D6 (Homo sapiens), sequence (P10635 whole entry, looked up): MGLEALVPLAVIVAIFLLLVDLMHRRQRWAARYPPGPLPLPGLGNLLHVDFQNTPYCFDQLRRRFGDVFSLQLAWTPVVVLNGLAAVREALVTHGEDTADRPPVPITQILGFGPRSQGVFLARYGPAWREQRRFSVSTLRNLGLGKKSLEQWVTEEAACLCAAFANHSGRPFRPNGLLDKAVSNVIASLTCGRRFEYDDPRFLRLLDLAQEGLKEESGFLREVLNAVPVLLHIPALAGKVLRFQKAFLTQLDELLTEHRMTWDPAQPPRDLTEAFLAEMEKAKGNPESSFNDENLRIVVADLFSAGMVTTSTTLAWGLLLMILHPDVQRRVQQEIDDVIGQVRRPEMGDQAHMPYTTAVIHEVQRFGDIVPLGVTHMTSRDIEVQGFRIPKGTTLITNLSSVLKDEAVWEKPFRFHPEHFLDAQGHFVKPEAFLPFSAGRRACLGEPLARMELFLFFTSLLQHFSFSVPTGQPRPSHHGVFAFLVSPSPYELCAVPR
# Procedure, shortened: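 Enzyme and proluciferin substrate were first combined with test chemical for 10 min at room temperature. Adding NADPH regeneration solution started a 1 h reaction, stopped with luciferin detection reagent and read by luminescence 20 min later.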
# [17] = qHTS assay to identify small molecule antagonists of the progesterone receptor (PR) signaling pathway - cell viability counter screen (AID 1346798);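 also: HEK293T PR-UAS-bla cells stimulated with the agonist R5020; series mostly up to about 92 µM; nearly all actives have a fitted effect of over 50% in size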
# Procedure, shortened: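 HEK293T PR-UAS-bla, 2% charcoal-stripped FBS; 4 hr pre-plate; cpd + R5020, 16 h 37C; LiveBLAzer read first; then CellTiter-Glo 30 min RT, luminescence.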
# [18] = molecular target: Cytochrome P450 2C19 (Homo sapiens) (UniProt P33261); experiment: Cytochrome P450 Family 2 Subfamily C Member 19 (CYP2C19) small molecule antagonists: luciferase reporter qHTS assay (AID 1671197); also: nearly all actives have a fitted effect of over 65% in size; also: potency is read from the fitted curve at half-maximal effect
# Cytochrome P450 2C19 (Homo sapiens), sequence (P33261 whole entry, looked up): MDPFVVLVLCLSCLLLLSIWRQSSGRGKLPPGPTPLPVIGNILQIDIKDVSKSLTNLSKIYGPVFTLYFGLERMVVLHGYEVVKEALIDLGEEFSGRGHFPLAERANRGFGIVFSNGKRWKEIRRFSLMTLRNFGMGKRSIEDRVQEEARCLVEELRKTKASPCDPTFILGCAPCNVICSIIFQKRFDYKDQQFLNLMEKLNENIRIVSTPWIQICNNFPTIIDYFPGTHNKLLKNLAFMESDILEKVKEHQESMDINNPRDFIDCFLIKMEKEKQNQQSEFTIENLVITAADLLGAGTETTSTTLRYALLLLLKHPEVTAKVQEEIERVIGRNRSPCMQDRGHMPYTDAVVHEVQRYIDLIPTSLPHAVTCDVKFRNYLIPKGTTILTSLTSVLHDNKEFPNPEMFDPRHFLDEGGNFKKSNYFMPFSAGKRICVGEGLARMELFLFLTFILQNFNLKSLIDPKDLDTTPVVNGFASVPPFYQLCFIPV
# Procedure, shortened: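 P450-Glo CYP2C19 screening system; proluciferin substrate; DMSO compound stocks; 10 min RT preincubation; NADPH regeneration, 1 h at 37C; luciferin detection reagent, 20 min RT; luminescence as RLU.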
# [19] = molecular target: Nuclear receptor subfamily 1 group I member 2 (Rattus norvegicus) (UniProt Q9R1A7); experiment: Rat pregnane X receptor (rPXR) activation by small molecules, qHTS assay (AID 1346983); settings: rPXR luciferase reporter cells, One-Glo luminescence, 24 h; stronger effect = higher value; also: nearly all actives have a fitted effect of over 20% in size
# Nuclear receptor subfamily 1 group I member 2 (Rattus norvegicus), sequence (Q9R1A7 whole entry, looked up): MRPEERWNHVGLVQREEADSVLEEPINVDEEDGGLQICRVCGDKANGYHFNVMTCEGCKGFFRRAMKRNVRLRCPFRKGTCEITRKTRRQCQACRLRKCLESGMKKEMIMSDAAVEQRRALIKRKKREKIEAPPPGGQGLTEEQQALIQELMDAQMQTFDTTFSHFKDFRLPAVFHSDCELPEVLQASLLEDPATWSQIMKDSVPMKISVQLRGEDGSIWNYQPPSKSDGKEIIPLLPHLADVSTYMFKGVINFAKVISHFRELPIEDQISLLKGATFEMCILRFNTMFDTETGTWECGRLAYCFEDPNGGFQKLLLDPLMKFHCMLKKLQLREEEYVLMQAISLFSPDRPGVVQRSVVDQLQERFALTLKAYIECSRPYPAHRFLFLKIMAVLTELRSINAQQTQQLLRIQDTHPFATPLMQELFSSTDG
# Procedure, shortened: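 Luminescent readout (One-Glo luciferase, 30 min room temperature) followed 24 hr compound treatment at 37 C of rPXR cells plated 2,000 per well and preincubated 5hr; qHTS format with compounds delivered in DMSO.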
Structure (SMILES),Potency [1],Potency [2],Potency [3],Potency [4],Potency [5],Potency [6],Potency [7],outcome [8],Potency [9],Potency [10],Potency [11],Potency [12],Potency [13],Potency [14],Potency [15],Potency [16],Potency [17],Potency [18],max activation [19]
CCN(CC)CCOc1ccc(/C(=C(\Cl)c2ccccc2)c2ccccc2)cc1,inactive,inactive,39.4 µM (active) and 26.6 µM (active),55.6 µM (active),55.6 µM (active),,,,,,,,,,,,,,
OCCOCCN1CCN(C(c2ccccc2)c2ccc(Cl)cc2)CC1 (stereo not drawn),inactive,inactive,24 µM (active),53.8 µM (active) and inactive,21.4 µM (active) and inactive,33.9 µM (active),inactive,inactive,inactive,inactive,53.8 µM (active) and inactive,inactive,8.52 µM (active) and inactive,,,,,,
CC(=O)O[C@]1(C(C)=O)CC[C@H]2[C@@H]3C[C@H](C)C4=CC(=O)CC[C@]4(C)[C@H]3CC[C@@]21C,inactive,inactive,inactive,inactive,inactive,,inactive,,,,inactive,inactive,5.44 µM (active),inactive,1.58 µM (active),inactive,,,
C=C(C)C1CC=C(C)C(OC(C)=O)C1 (stereo not drawn),inactive,inactive,inactive,inactive,inactive,inactive,inactive,inactive,,,inactive,,inactive,inactive,,28.1 µM (active) and inactive,,,
CC(C)CCOC(=O)c1ccc(N(C)C)cc1,,inactive,inactive,inactive,inactive,inactive,inactive,inactive,inactive,inactive,inactive,inactive,inactive,inactive,inactive,inactive,inactive,4.9 µM (active),
O=C(O)c1cccc(C(=O)O)c1,inactive,inactive,inactive,inactive,inactive,inactive,inactive,,inactive,inactive,inactive,,inactive,,,inactive,inactive,inactive,
CC1=CC(=O)c2ccccc2C1=O,38.6 µM (active) and inactive,49 µM (active),43.3 µM (active),24.3 µM (active) and 21.1 µM (active),68.6 µM (active) and inactive,inactive,54.9 µM (active),,inactive,inactive,inactive,,,,,31.7 µM (active),inactive,14.2 µM (active) and 15.5 µM (active),
CC(C(O)c1ccc(O)cc1)N1CCC(Cc2ccccc2)CC1 (stereo not drawn),inactive,inactive,inactive,inactive,inactive,,inactive,inactive,inactive,inactive,inactive,,inactive,inactive,inactive,,,,-2.92% (inactive)
c1ccc2c(c1)-c1cccc3c1c-2cc1ccccc13,inactive,inactive,inactive,47.4 µM (active),inactive,inactive,inactive,,,,inactive,inactive,29.9 µM (active) and 21.7 µM (active),,,27.6 µM (active) and inactive,inactive,,
Oc1c(Cl)cc(Cl)cc1Sc1cc(Cl)cc(Cl)c1O,,inactive,,15.4 µM (active) and 62.1 µM (active) and 17.2 µM (active),15.4 µM (active),,inactive,inactive,,39.6 µM (active) and inactive,inactive,inactive,,21.7 µM (active) and 49.3 µM (active),,inactive,,71.2 µM (active) and 79.6 µM (active) and inactive,
